Results on 40 compounds are retold here after PubChem BioAssay (Tox21).

Results filed as inconclusive are left out. A call without a number means that no potency is given here. The source made the active and inactive calls. Calls follow the shape of the full dose curve.
Potency is read from the fitted curve at half-maximal effect.

This experiment can be described thus: qHTS assay to identify small molecule antagonists of the estrogen receptor alpha (ER-alpha) signaling pathway using the BG1 cell line (AID 743080).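 Also: BG1 cells stimulated with 17beta-estradiol alongside compound; nearly all actives have a fitted effect of over 25% in size.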 As to conditions: BG1Luc4E2 ERE-luciferase antagonist mode, luminescence; series mostly up to 70.3 µM. From the text: National Center for Advancing Translational Sciences [NCATS]
NIH Chemical Genomics Center [NCGC]
U.S. Environmental Protection Agency [EPA]
National Institutes of Environmental Health Sciences [NIEHS]
National Toxicology Program [NTP]
U.S. Food and Drug Administration [FDA]
Estrogen receptor (ER), a nuclear hormone receptor, plays an important role in development, metabolic homeostasis and reproduction. Endocrine disrupting chemicals (EDCs) and their interactions with steroid hormone receptors like ER causes disruption of normal endocrine function. Therefore, it is important to understand the effect of environmental chemicals on the ER signaling pathway. To identify ER antagonists, BG1-Luc-4E2 cell line (provided by Dr. Michael Denison from University of California) has been used to screen the Tox21 10K compound library. BG1Luc4E2 cell line endogenously expresses full-length ER-alpha and is stably transfected with a plasmid containing four estrogen responsive elements (ERE) upstream of a luciferase reporter gene.
Tox21 Assay Protocol Summary:
BG1-Luc-4E2 cells were cultured in phenol red free assay medium containing 10% charcoal stripped FBS for 5 days before the assay was performed. The cells were dispensed at 4,000 cells/4 uL of assay medium per well into white wall/solid-bottom 1536-well plates using a Multidrop Combi (ThermoFisher Scientific, Waltham, MA) dispenser. The assay plates were incubated at a 37C and 5% CO2 for 24 h, and then 23 nL of compounds dissolved in DMSO, positive controls or DMSO only was transferred to the assay plate using a Pintool station (Kalypsys, San Diego, CA), followed by addition of 1 uL of 17beta-estradiol in assay medium using a Flying Reagent Dispenser (Aurora Discovery, San Diego, CA). After the plates were incubated at 37 C and 5% CO2 for 21.5 h, 1 uL of CellTiter-Fluor reagent (Promega, Madison, WI) of measuring cytotoxicity was added using Flying Reagent Dispenser (FRD) to each well. The assay plates were incubated at 37 C and 5% CO2 for additional 30 min and the fluorescence intensity was quantified by a ViewLux plate reader (PerkinElmer, Shelton, CT). For measuring luciferase reporter gene activity, 4 uL of ONE-Glo reagent (Promega) was added to each plate using an FRD and luminescence was quantified by a ViewLux plate reader after 30 min incubation at room temperature.
For orientation: qHTS replaces the single test concentration by a dilution series.
As for `CC(C)=CCC/C(C)=C/C=O`, the Potency entry was “inactive”. For `CCCCCCCC(=O)O`, the Potency result is “inactive”.

On to `COc1c2ccoc2cc2oc(=O)ccc12`, for which the Potency result is “inactive”.

For `Nc1cccc(N)n1`, the Potency entry was “inactive”. The result for `CC1(C)C(=O)N(Cl)C(=O)N1Cl` reads “inactive”; that for `COc1ccc([C@@H]2CC(=O)c3c(O)cc(O[C@@H]4O[C@H](CO[C@@H]5O[C@@H](C)[C@H](O)[C@@H](O)[C@H]5O)[C@@H](O)[C@H](O)[C@H]4O)cc3O2)cc1OC`, “inactive”. The result for `CC(=O)CC(=O)N(C)C` reads “inactive”; that for `CC/C=C(\C(=O)N[C@@H]1C(=O)N2C(C(=O)OCOC(=O)C(C)(C)C)=C(COC(N)=O)CS[C@H]12)c1csc(N)n1`, “inactive”; that for `OCC(O)CS` (stereo not given), “inactive”. Next, `CCCCCCCCC(=O)O`: “inactive”. On to `COc1cc(NC(=O)CC(C)=O)c(OC)cc1Cl`, for which the Potency entry was “inactive”. The result for `CCc1cccc(O)c1` reads “inactive”; that for `O=C(Cl)c1ccc(C(=O)Cl)cc1`, “inactive”. Next, `O=c1c(O)c(-c2ccc(O)c(O)c2)oc2cc(O)cc(O)c12`: “inactive”. For the compound `Nc1cccc(C(F)(F)F)c1`, the Potency entry was “inactive”. The result for `CCCCCCCCO` reads “inactive”. The result for `Cc1ccccc1Cl` reads “inactive”. The result for `O=C(O)C1=NN(c2ccc(S(=O)(=O)O)cc2)C(=O)C1` reads “inactive”; that for `OB(O)O`, “inactive”; that for `C=CC(C)(C)C`, “inactive”.

As to `O=C1C(N(CO)C(=O)NCO)N(CO)C(=O)N1CO` (stereo not given), the Potency entry is “inactive”. On to `NC(=O)NC(N)=O`, for which the Potency entry was “inactive”. Consider `CCCCCCC(=O)O`, for which the Potency entry is “inactive”. Next, `COc1ccc2cc3[n+](cc2c1OC)CCc1cc2c(cc1-3)OCO2`: 26.6 µM (active); `CN1CCCC1=O`: “inactive”; `CCc1cccc(CC)c1N`: “inactive”.

For `CC(C)c1ccc(C(C)C)cc1`, the Potency result was “inactive”. Take `O=C1CCCCCCCCCCC1`: the Potency result was “inactive”. The result for `OC[C@H]1O[C@@H](Oc2ccc(O)cc2)[C@H](O)[C@@H](O)[C@@H]1O` reads “inactive”. Take `CC(=O)OC/C=C(\C)CCC=C(C)C`: the Potency entry was “inactive”. For the compound `Cc1ccccc1C=O`, the Potency entry is “inactive”.

Take `O=Cc1ccc(CO)o1`: the Potency result was “inactive”.

`Cc1cc(C)cc(O)c1`: the Potency result is “inactive”. As to `COc1ccc(N)c(OC)c1`, the Potency result was “inactive”. As for `CCCCCCCCCCCC(=O)N(C)CC(=O)O`, the Potency result is “inactive”. The result for `COc1c(Cl)ccc(Cl)c1C(=O)O` reads “inactive”; that for `Cc1ccc(C(C)C)cc1`, “inactive”; that for `Cc1nnc(NS(=O)(=O)c2ccc(N)cc2)s1`, “inactive”. In the case of `COC(=O)CCCCC(=O)OC`, the Potency entry was “inactive”. For `CC(=O)OC(C)(C)C1CC=C(C)CC1` (stereo not given), the Potency entry is “inactive”.
